The campaign covered roughly 310,000 compounds. About 14,000 (4.5%) showed an effect of 50% or more. Effects have a minus sign here. The list comes from a sample in which strong results are over-represented; it also holds similar structures and randomly drawn compounds.
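Also: peak tail current of the secondary pulse compared with the same well before compound.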

This assay deals with human ether-à-go-go-related gene (hERG) potassium channel (human, UniProt Q12809). Nature of the assay: primary screen, population patch clamp on CHO cells stably expressing hERG; higher = less effect of the substance.
human ether-à-go-go-related gene (hERG) potassium channel, sequence (Q12809 whole entry, looked up): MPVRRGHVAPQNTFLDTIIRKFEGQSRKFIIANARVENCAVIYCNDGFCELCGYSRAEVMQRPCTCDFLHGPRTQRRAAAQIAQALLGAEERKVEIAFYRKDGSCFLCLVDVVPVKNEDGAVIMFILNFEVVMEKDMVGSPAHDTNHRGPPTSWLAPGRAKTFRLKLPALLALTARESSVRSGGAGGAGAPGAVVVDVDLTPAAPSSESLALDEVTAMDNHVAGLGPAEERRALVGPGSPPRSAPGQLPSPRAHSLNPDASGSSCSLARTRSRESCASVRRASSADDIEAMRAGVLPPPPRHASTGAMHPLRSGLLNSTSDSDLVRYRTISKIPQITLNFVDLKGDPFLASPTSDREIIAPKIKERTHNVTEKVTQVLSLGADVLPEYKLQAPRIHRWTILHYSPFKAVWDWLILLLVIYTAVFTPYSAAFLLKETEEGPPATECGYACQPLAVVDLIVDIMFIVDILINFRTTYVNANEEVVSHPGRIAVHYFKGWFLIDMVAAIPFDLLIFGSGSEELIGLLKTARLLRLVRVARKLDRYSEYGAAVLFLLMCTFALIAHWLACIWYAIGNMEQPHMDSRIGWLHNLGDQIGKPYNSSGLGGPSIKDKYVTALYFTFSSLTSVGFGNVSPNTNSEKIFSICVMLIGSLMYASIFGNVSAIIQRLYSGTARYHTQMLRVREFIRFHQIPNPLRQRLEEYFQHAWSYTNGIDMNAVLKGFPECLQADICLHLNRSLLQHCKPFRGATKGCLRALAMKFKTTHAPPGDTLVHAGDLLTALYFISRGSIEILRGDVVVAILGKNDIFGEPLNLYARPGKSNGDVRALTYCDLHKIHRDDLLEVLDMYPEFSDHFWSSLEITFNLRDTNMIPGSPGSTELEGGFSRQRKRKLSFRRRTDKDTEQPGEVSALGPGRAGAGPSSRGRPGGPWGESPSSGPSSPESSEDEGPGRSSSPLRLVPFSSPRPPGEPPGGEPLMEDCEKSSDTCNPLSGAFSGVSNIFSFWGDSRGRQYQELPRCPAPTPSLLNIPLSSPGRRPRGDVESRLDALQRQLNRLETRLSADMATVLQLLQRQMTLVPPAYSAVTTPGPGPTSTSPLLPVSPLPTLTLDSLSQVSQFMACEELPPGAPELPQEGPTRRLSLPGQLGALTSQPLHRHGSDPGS
For `Cc1ccccc1N1CC(O)(c2cccs2)[N+]2=C1CCCC2.[Br-]` (centres unmarked), the “hERG current change (%, negative = inhibition) at 10uM” value is given as -25.9%. The value for `O=C(c1cnc2n(c1=O)CCS2)N1CCN(C(c2ccccc2)c2ccc(Cl)cc2)CC1` (centres unmarked) was -52.4%. The value for `C/C(Cl)=C/Cn1c(NCCN(C)C)nc2c1c(=O)n(C)c(=O)n2C` was -26.9%; that for `COc1ccc(CC(=O)Nc2c3c(nn2-c2cccc(C)c2C)CS(=O)(=O)C3)cc1` was -24.5%. As to `N#Cc1c(Nc2ccccc2)sc(C(=O)c2ccccc2)c1N`, the “hERG current change (%, negative = inhibition) at 10uM” value was -7.02%. Next, `Cc1ccc(OCC(=O)N2CCN(S(=O)(=O)c3ccc(Cl)cc3)CC2)c([N+](=O)[O-])n1`: -48.8%; `Cl.Nc1nonc1C(=O)NCCNCc1ccccc1OCc1ccc(F)cc1`: -65.9%; `CC(C)C[C@H]1CN=C(Nc2ccccc2)N1CCCC1CCCC1`: -65.9%. For the molecule `O=C(CN1C(=O)c2ccccc2C1=O)N1CCN(C2c3ccccc3-c3ccccc32)CC1`, the “hERG current change (%, negative = inhibition) at 10uM” value was -23.1%. For the molecule `CC1(C)CC(CC(=O)Nc2ccccc2[N+](=O)[O-])C(=O)O1` (centres unmarked), the “hERG current change (%, negative = inhibition) at 10uM” value was determined as -1.77%. Next, `CC(=O)N1N=C(c2ccc3nccnc3c2)CC1c1ccccc1` (centres unmarked): -34.9%; `c1ccc(CN2CCC(Nc3nc(-c4cccnc4)nc4ccccc34)CC2)cc1`: -80.5%. Next, `C[C@H]1CCC(=O)N(CCSc2ccc(Br)cc2)CC1`: -23.8%. Turning to `COc1ccc(C(C(=O)NC2CCCCC2)N(Cc2cccnc2)C(=O)c2snc(C(N)=O)c2N)cc1` (centres unmarked), the “hERG current change (%, negative = inhibition) at 10uM” value is on record as -11.8%. The value for `Cc1csc2nc(O)c(C(=O)NCCCc3ccccc3)c(=O)n12` was -20%; that for `O=C(COc1coc(CN2CCN(c3ccccc3)CC2)cc1=O)NC1CCCC1` was -13.6%. `Cc1ccc(NC(=O)CSCC(=O)Nc2cc(Cl)ccc2N2CCN(C)CC2)cc1`: the “hERG current change (%, negative = inhibition) at 10uM” value was -53.1%. As for `Nc1nc(CN2CCN(Cc3ccccc3)CC2)nc(N2CCCc3ccccc32)n1`, the “hERG current change (%, negative = inhibition) at 10uM” value is given as -56.5%. Next, `O=C(NNC(=S)Nc1ccccc1)c1cccc(S(=O)(=O)N2CCOCC2)c1`: 15.3%. The value for `Cc1ccc(C(=O)N/C(=C\c2ccc(Cl)cc2)C(=O)NCC2CCCO2)cc1` (centres unmarked) was -49%; that for `O=C(NC1CCOCC1)C1CCC(=O)N(Cc2cccc(C(F)(F)F)c2)C1` (centres unmarked) was 13.7%; that for `COc1ccc(C)cc1NC(=O)C(NCC(O)c1ccccc1)c1ccccc1.O=C(O)C(=O)O` (centres unmarked) was -21.7%.

As to `O=C(CCc1ccc(S(=O)(=O)NCCc2ccccc2)cc1)N1CCN(Cc2ccc3c(c2)OCO3)CC1`, the “hERG current change (%, negative = inhibition) at 10uM” value was found to be -48.5%. Next, `Cl.OC(COc1c(F)cc(Br)cc1F)CN1CCc2ccccc2C1` (centres unmarked): -72.2%; `CC1(C)CC(=O)C=C(NNC(=O)C2CCCCC2)C1`: 8.47%; `O=C(c1cccn2c(=O)c3ccccc3nc12)N1CCC2(CC1)OCCO2`: 5.98%. `Cn1c(-c2ccsc2)c(-c2cccs2)c2cc(-c3ccc4cc[nH]c4c3)ccc21`: the “hERG current change (%, negative = inhibition) at 10uM” value was determined as 12.1%. `Cc1cc(NCc2ccccc2)c2ccccc2n1.Cl`: the “hERG current change (%, negative = inhibition) at 10uM” value is -67.5%.

For the molecule `Cc1nonc1CC(=O)N1CCCC(C(=O)c2cccc(C(F)(F)F)c2)C1` (centres unmarked), the “hERG current change (%, negative = inhibition) at 10uM” value is -56.2%. As for `CCOC(=O)CC1C(=O)NCCN1C(=O)c1c(F)cccc1F` (centres unmarked), the “hERG current change (%, negative = inhibition) at 10uM” value was determined as 16.1%. The value for `Cc1cc(C)c(NC(=S)NCC2CCN(C(C)c3ccccc3)C2)c(C)c1` (centres unmarked) was -22.4%; that for `Cc1ccc(C)c(S(=O)(=O)N2CCN(C(=O)Cn3c(C(F)(F)F)nc4ccccc43)CC2)c1` was -1.16%; that for `COc1ccc(CCNC(=O)C2CCN(S(=O)(=O)c3ccc4nc5c(c(C(=O)O)c4c3)CCCC5)CC2)cc1OC` was 1.65%. The value for `CCOc1ccc(N2C(=O)CSC23CCCCC3)cc1` was -3.56%. Next, `Cn1cccc1CC(=O)NNC(=O)Nc1ccccc1F`: 7.76%; `COc1ccc(C(=O)c2c3ccc(C(F)(F)F)cc3[n+]([O-])n2CCCC(N)=O)cc1`: -51.6%.

Consider `Br.N=c1n(CC(=O)c2cccc([N+](=O)[O-])c2)c2ccccc2n1Cc1ccccc1`, for which the “hERG current change (%, negative = inhibition) at 10uM” value was -17.9%. In the case of `COc1ccc(-c2nc(CN3CCC(C(=O)N4CCOCC4)CC3)c(C)o2)cc1OC`, the “hERG current change (%, negative = inhibition) at 10uM” value is reported as -6.54%. Turning to `CCc1nn(CCCC(=O)NCc2cc(Br)ccc2OC)c(=O)c2cc3occc3n12`, the “hERG current change (%, negative = inhibition) at 10uM” value is recorded as -2.73%.

For `COc1ccc(-c2noc(CCCC(=O)Nc3cccnc3)n2)cc1OC`, the “hERG current change (%, negative = inhibition) at 10uM” value was -6.97%. Next, `COc1cc(/C=N/NC(=O)Cc2ccccc2)cc(OC)c1OC`: 8.74%.

(Values after publication PMC4336329 (PLoS ONE, 2015).)
